# Measured values as given in the supplement of paper PMC13392028.
# Over roughly 4,100 sequences, “RBNS R-value (6-mer enrichment in protein-bound RNA vs input library)” has its median near 0.99; the highest 2% begin near 1.4. The list comes from a sample in which the highest values are over-represented; it also holds similar and randomly drawn sequences.
# System: PfIESI-1 RRM domain (Plasmodium falciparum ortholog aa 875-1232, GST fusion)
# Test: RBNS R-value (6-mer enrichment in protein-bound RNA vs input library) (ratio); higher = stronger binding preference; the methods of the paper give 50 / 100 / 500 nM protein instead
# Procedure, shortened: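 Purified GST-tagged RNA-recognition-motif regions, from orthologues in three Plasmodium species expressed in E. coli, were bound at room temperature to a random 40-mer in vitro transcribed RNA library and captured on glutathione magnetic agarose beads. Bound RNA and input were reverse transcribed and MiSeq-sequenced, with 6-mers counted from one replicate. Enrichment in bound RNA over input is reported as the R-value, calculated with the Burge lab pipeline.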
Sequence,RBNS R-value (protein concentration: 250 nM),RBNS R-value (protein concentration: 500 nM),RBNS R-value (protein concentration: 1000 nM)
UCGGGU,0.945,0.901,1.01
AGCAGG,1.02,1.05,1.12
UCUGAC,1.02,0.998,1.05
GGAUGA,1.23,1.25,1.17
GGCAUU,1.01,0.953,0.972
AAUGAG,1.02,1.1,1.07
CAGAGA,1.28,1.31,1.3
AAUUCU,1.01,1.07,1.06
CCCGCU,1.09,0.999,1.04
UGACAC,1.39,1.32,1.3
ACAUGA,1.25,1.37,1.2
ACCCGA,1.63,1.36,1.4
GAUAAC,1.16,1.26,1.15
CGAGAG,1.29,1.22,1.27
ACUUGC,1.02,0.979,1.01
CAAAGA,1.13,1.21,1.2
AUUCUG,1.19,1.22,1.1
GAGAAC,1.24,1.31,1.27
GAUUAG,1.3,1.4,1.25
AAUGCG,0.939,0.968,0.95
GAUAGC,1.44,1.48,1.3
UUCUCC,0.999,0.954,0.96
UGAUGG,2.48,2.56,1.9
GAAUAC,0.992,1.04,0.993
GGAUGC,1.04,0.968,1.07
AAUUAA,0.748,0.862,0.797

Sequence,RBNS R-value (protein concentration: 250 nM),RBNS R-value (protein concentration: 500 nM),RBNS R-value (protein concentration: 1000 nM)
GAAGAC,1.14,1.17,1.15
CCCUCU,0.993,0.894,0.949
AUUAGU,0.821,0.901,0.849
CAUUUC,0.964,0.947,0.999
ACUUGA,1.42,1.46,1.34
CCUGAU,1.99,2.08,1.66
GUGAUG,2.02,2.17,1.72
CAUUGA,1.33,1.37,1.22
CGUGAA,0.992,1.03,1.05
AUUGAU,2.21,2.4,1.85
CCUCCC,1.06,0.981,1.04
GAUGCG,1.41,1.42,1.31
CUCCUU,0.894,0.809,0.869
UGAUUU,3,3.23,2.3
GAAUUU,1.14,1.19,1.13
GAUGUC,1.37,1.39,1.29
ACCUAU,0.891,0.846,0.828
GCCUCA,0.982,0.946,1.02
CAUGGC,1.03,0.999,1.03
GAUUCA,1.44,1.56,1.35
UAUGGC,1.09,1.06,0.988
UAUGGG,0.895,0.916,0.918
AACGUG,0.922,0.984,0.974
CGAGAC,1.23,1.2,1.18
GAUACG,1.1,1.13,1.09
UGCUAC,0.931,0.87,0.895

Sequence,RBNS R-value (protein concentration: 250 nM),RBNS R-value (protein concentration: 500 nM),RBNS R-value (protein concentration: 1000 nM)
UUUUGA,1.53,1.59,1.37
GAAUGU,0.918,1.01,0.982
CUCCCU,0.934,0.873,0.909
UUGAGU,1,1.04,1.02
ACAACG,0.949,0.979,0.966
CACGUU,0.886,0.866,0.874
UCGAUA,0.937,0.932,0.928
GAAAAC,1.2,1.32,1.24
UGAGUG,1.07,1.11,1.06
UGCUAU,0.951,0.947,0.896
GAAUGA,1.47,1.55,1.36
UAUUCU,0.875,0.813,0.832
AUGGCA,1.28,1.26,1.16
CUCACC,1.06,0.994,1.04
AAUGCU,0.913,0.938,0.914
CCUUUA,0.814,0.763,0.779
CAGGCA,1.07,1.06,1.07
CCCGAG,1.66,1.29,1.45
AUUCCG,1.2,1.14,1.16
GGUGAC,0.986,0.987,1.01
UUGAGA,1.19,1.22,1.18
AACAGG,0.999,1.07,1.06
CCUCUA,0.848,0.783,0.823
AACACA,0.942,1.02,0.978
ACACCG,1.17,1.12,1.15
CUAGAG,1.1,1.1,1.09

Sequence,RBNS R-value (protein concentration: 250 nM),RBNS R-value (protein concentration: 500 nM),RBNS R-value (protein concentration: 1000 nM)
CACCUG,1.41,1.3,1.29
AAUUAG,0.847,0.908,0.88
GCACGA,1.08,1.09,1.1
GAUGUA,1.25,1.39,1.2
UGUCAC,0.945,0.963,0.96
AGAUGG,1.12,1.14,1.14
CGAGUC,1.09,1.04,1.06
UCGGCU,0.925,0.885,0.937
GGGACU,1,0.984,1.02
UAUGCC,0.946,0.891,0.903
AUUUGG,1.1,1.17,1.06
CUGGGC,1.06,0.987,1.04
UACCCA,1.07,1.01,1.01
GCCGAG,1.23,1.16,1.2
AGAAAA,1.27,1.48,1.35
CCCUGG,1.17,1.09,1.15
AAUUUG,1.08,1.18,1.11
AUGAGC,1.14,1.16,1.1
UGUAAU,0.85,0.907,0.853
AAAGGG,1.07,1.12,1.12
CCCUCG,1.05,0.973,1.06
UAUUGA,1.07,1.14,0.985
CCCAGG,1.27,1.21,1.27
GCGAUG,1.37,1.39,1.28
UAUGUG,0.854,0.869,0.848
AUACUA,0.816,0.825,0.779

Sequence,RBNS R-value (protein concentration: 250 nM),RBNS R-value (protein concentration: 500 nM),RBNS R-value (protein concentration: 1000 nM)
CAUAUA,0.762,0.733,0.715
UCCCGA,1.2,1.12,1.14
AGGCGG,1.02,0.987,1.05
AGGGAG,1.09,1.11,1.06
ACACCC,1.53,1.28,1.33
AAUGUU,0.827,0.922,0.9
UAUGAC,0.947,0.945,0.924
CAGUAA,0.864,0.913,0.866
GUGAUA,1.31,1.43,1.28
CCCAGA,1.39,1.32,1.3
GCCCCU,1.04,0.964,1.02
CAUUAC,0.794,0.766,0.761
UGAGAG,1.18,1.16,1.19
AAUGGG,1.03,1.06,1.03
GUAGCC,1.03,0.977,1.02
GUUGAG,0.972,0.963,1
CACCUA,1.09,1.01,1.01
CAAUGA,1.34,1.41,1.24
CGAUAA,0.968,1.04,0.996
UUCGCC,1.06,0.992,1.03
UAUUCA,0.803,0.794,0.796
GUCCUC,0.918,0.874,0.925
GCACGG,1.02,0.986,1.05
GCUUGA,1.36,1.4,1.28
AUGAAU,1.08,1.18,1.04
GCACUA,0.903,0.86,0.892

Sequence,RBNS R-value (protein concentration: 250 nM),RBNS R-value (protein concentration: 500 nM),RBNS R-value (protein concentration: 1000 nM)
CCGGGA,1.4,1.21,1.27
CGGAUG,1.03,0.978,1.02
UACCCG,1.3,1.16,1.2
ACCGAA,1.07,1.11,1.09
AAUAAU,0.738,0.867,0.789
GGCACU,1.11,1.03,1.07
CCUGAC,1.14,1.07,1.12
GUGAGA,1.02,1.08,1.1
UGAUGA,3.34,3.56,2.48
UAUAGC,0.876,0.87,0.833
UAACGC,0.896,0.876,0.884
GAUGCA,1.39,1.42,1.29
AAGCGC,1.03,1.06,1.04
UCCUUU,0.883,0.825,0.875
CCUUGU,0.991,0.946,0.954
CAUUUA,0.761,0.749,0.752
CGGGUC,1.03,0.928,1.06
CAGAAU,1.12,1.18,1.15
GGUGAG,1.02,1.02,1.02
AUGAUG,3.17,3.42,2.39
ACGAUG,1.33,1.38,1.21
CGCGAU,1.17,1.15,1.13
CAGUCU,0.933,0.914,0.963
GUUCCU,1.02,0.962,1.01
